TDP1 cell noCPT = qHTS for Inhibitors of human tyrosyl-DNA phosphodiesterase 1 (TDP1): qHTS in cells in absence of CPT | Potency, µM (titrated, usually from 46.2 µM), inactives show at the highest dose activity change, negative = growth inhibition, usual class: inhibitors | DT40 Tdp1-/- hTDP1 cells, no CPT, ATP luminescence, 48 h | 420,000 tested, 15% active; also: potency is read from the fitted curve at half-maximal effect; nearly all actives have a fitted effect of over 55% in size
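Compound effects on proliferation are scored in DT40 Tdp1-/-;hTDP1 cells in the absence of CPT. ATP levels (CellTiter-Glo luminescence) are recorded after a ≥48 hr, 37 °C incubation.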
IL-1B inflam inh = blocks inflammasome-driven IL-1 beta release | THP-1 LPS/ATP IL-1B secretion, AlphaLISA, 16 h; hits give low values | activity change, % at 57.5 µM | 360,000 tested, 4.7% active; in the data active = activity change below about -50%; inconclusive = mostly about -30% to -49%
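THP-1 cells pretreated 1 hr with compounds (up to 57.5 uM final), then stimulated with LPS (250 ng/mL final) plus ATP (1.25 mM final); secreted IL-1B measured by AlphaLISA after 16 hr, decreased signal indicating inhibition.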
ELG1 DNA repair = blocks ELG1-dependent DNA repair in HEK293T cells | HEK293T ELG1-luciferase reporter, luminescence, 16 h; DNA damage induced by 5-fluorouridine | Potency, µM (series often up to 46.1 µM), inactives show at the highest dose activity change, negative = inhibition, hits mostly inhibitors | 330,000 tested, 2.3% active | AID 504467; also: potency is read from the fitted curve at half-maximal effect; nearly all actives have a fitted effect of over 55% in size
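In this reporter screen, reduction of luminescence relative to DMSO vehicle indicated activity. Compounds and 5-fluorouridine were added together to 2,000 cells per well, incubated for 16 hr at 37 °C, then developed with ONE-Glo.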
VP16 counter = Gal4-VP16 reporter inhibition counter-screen | Potency, µM (doses to about 53.6 µM), inactives show top-dose activity, negative = inhibition, hits mostly inhibitors | Drosophila S2 Gal4-VP16 UAS-luciferase, luminescence, 20 h | 310,000 tested, 3.5% active;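 also: Gal4-VP16 expression switched on by copper sulfate through the metallothionein promoter; potency is read from the fitted curve at half-maximal effect; nearly all actives have a fitted effect of over 50% in size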
RORgamma inh = inhibitors of mouse ROR gamma transcriptional activity; Potency, µM (titrated, usually from 53.6 µM), without a hit: top-dose activity change, negative = inhibition, actives largely listed as inhibitors; 310,000 tested, 5.4% active; AID 2551; Drosophila S2 Gal4-RORgamma UAS-luciferase reporter, 20 h; P51450; also: potency is read from the fitted curve at half-maximal effect; nearly all actives have a fitted effect of over 60% in size
Target sequence (P51450 whole entry, looked up, the tested form may be a part): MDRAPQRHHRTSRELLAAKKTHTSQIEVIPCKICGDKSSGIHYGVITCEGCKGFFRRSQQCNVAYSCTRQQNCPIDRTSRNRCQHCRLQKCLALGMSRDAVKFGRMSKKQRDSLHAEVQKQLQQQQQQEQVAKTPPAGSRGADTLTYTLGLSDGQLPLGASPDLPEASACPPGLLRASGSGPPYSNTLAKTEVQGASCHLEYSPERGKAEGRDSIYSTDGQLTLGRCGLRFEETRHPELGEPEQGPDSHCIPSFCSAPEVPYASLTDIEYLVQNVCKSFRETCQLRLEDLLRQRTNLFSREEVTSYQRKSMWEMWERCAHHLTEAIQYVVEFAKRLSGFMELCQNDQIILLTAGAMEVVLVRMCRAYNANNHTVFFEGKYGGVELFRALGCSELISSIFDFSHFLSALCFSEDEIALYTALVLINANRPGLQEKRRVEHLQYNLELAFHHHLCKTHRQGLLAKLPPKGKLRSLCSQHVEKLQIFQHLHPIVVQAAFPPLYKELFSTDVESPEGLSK
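ROR gamma transcriptional activity was tracked as Gal4-UAS luciferase output in stably transfected Drosophila Schneider cells, with compound added 1 hr before 700 uM copper sulfate induction and a 20 hr ambient-temperature incubation.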
TDP1 cell CPT = DT40-hTDP1 cell growth loss with CPT. AID 686979. 420,000 tested, 12% active. Potency, µM (highest dose often 46.2 µM), for inactives: at the highest dose activity change, negative = growth inhibition, usual class: inhibitors. chicken DT40 Tdp1-/-;hTDP1 cells + 20 nM CPT, ATP luminescence, 48 h; also: potency is read from the fitted curve at half-maximal effect; nearly all actives have a fitted effect of over 55% in size
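Cell growth measured by CellTiter-Glo luminescence after a minimum 48 h, 37 C compound exposure with 20 nM CPT in Tdp1-knockout DT40 cells stably expressing hTDP1, seeded 400/well; qHTS titration format.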
An asterisk follows results filed as active; i = inactive; ? = inconclusive; . = no result given; [ ] = dose if it differs, or a comment. Only some compounds are listed: those with a hit (about 21% of all), similar ones and a draw of the others. Unless noted, calls follow the shape of the dose curve; as a rule, active = well fitted curve in the direction sought with a large enough effect; inconclusive = small, poorly fitted or top-dose-only effect, or another doubt; inactive = no such curve, though single readings can be large; an effect the other way counts as inactive or inconclusive. % is scaled to controls: 0 for no effect and ±100 for the full control effect.

SMILES | TDP1 cell noCPT | IL-1B inflam inh | ELG1 DNA repair | VP16 counter | RORgamma inh | TDP1 cell CPT
COc1cc2nc(C#N)nc(N)c2cc1OC | 20µM* | . | . | . | . | ?
COc1cccc(NC(=O)CN(C)C(=O)c2cc3ccccc3cc2OC)c1 | -18% | -4 | -9% | . | . | ?
CSCCC(NS(=O)(=O)c1ccc(C)cc1)C(=O)N1CCN(S(=O)(=O)c2ccc(F)cc2)CC1 (stereo unspecified) | -25% | -3 | -1% | . | . | 0%
Cc1nn(Cc2ccccc2)c(C)c1NC(=O)CSc1nc2sc3c(c2c(=O)n1C)CCC3 | 18µM* | 39 | . | . | . | ?
CC(NC(=O)c1cc([N+](=O)[O-])cc([N+](=O)[O-])c1)C1CC2CCC1C2 (stereo unspecified) | ? | 36 | -17% | -10% | -29% | -23%
COc1ccc(NC(=O)Nc2cccc3c2O[C@H](CN(C)C(=O)Nc2ccc(C(F)(F)F)cc2)[C@@H](C)CN([C@H](C)CO)C3=O)cc1 | 16µM* | -17 | ? | . | . | 26µM*
Cc1ccc(C)c(Nc2ncnc(N)c2[N+](=O)[O-])c1 | -21% | 0 | 22% | -10% | -8% | -2%
COc1cccc(CNC(=O)c2ccc(NC(=O)N3CC(C)Sc4ccccc43)cc2)c1 (stereo unspecified) | 15µM* | . | . | . | . | 18µM*
O=C1[C@H](Cc2ccccc2)NCCCC[C@H](c2ccc(Cl)cc2)N1Cc1ccc(Cl)cc1 | 18µM* | ? | . | . | . | 23µM*
COc1cccc(-c2cc(NC=O)c3ncc(-c4cc(OC)c(OC)c(OC)c4)n3c2)c1 | 0.58µM* | 106 | . | . | . | 0.52µM*
COc1ccc(NC(=O)CSc2nc(-c3ccccc3)nc3c2Cc2c(CO)cnc(C)c2O3)cc1Cl | 5% | . | . | . | . | 7%
COc1cc(C(=O)Nc2cccc(-c3nnc(-c4ccco4)o3)c2)ccc1OC(C)=O | 16µM* | -88* | ? | -13% | ? | 13µM*
O=C(/C=C/c1ccc([N+](=O)[O-])cc1)c1cccnc1 | ? | -14 | ? | 22µM* | ? | 15µM*
Cc1cccc(C(=O)N2CCCCCC2)c1 | 0% | 7 | 3% | 2% | 0% | 0%
COc1cc(-c2cnc3c(NC=O)cc(-c4cccc(C(F)(F)F)c4)cn23)cc(OC)c1OC | 5.2µM* | 24 | . | . | . | 5.8µM*
Cc1cn([C@H]2C[C@H](O)[C@@H](/C=C/C(=O)NCCc3ccc(S(N)(=O)=O)cc3)O2)c(=O)[nH]c1=O | 13% | -22 | . | . | . | 4%
COC(=O)C1CCCCN1Cc1ccc2c(c1)CN(C(=O)c1ccc(F)cc1)CCO2 (stereo unspecified) | -16% | . | . | . | . | -4%[9.04 µM]
CCCc1cc(=O)[nH]c(SCC(=O)c2cc(C)n(C(C)COC)c2C)n1 (stereo unspecified) | -9% | 12 | -1% | 13% | -1% | 0%
O=C(c1cc(-c2cccnc2)nc2ccc(Cl)cc12)N1CCN(S(=O)(=O)c2cccs2)CC1 | 16µM* | i | -3% | -2% | -2% | ?
COc1ccc(CN2C(=O)C(CC(=O)NCCCN(C)C)CC(C(=O)N(C)C)=C2C)cc1 (stereo unspecified) | 9% | 19 | . | . | . | 16%
COC(=O)C1=C(N)Oc2cc(C)n(C)c(=O)c2C1c1ccc(Cl)cc1 (stereo unspecified) | 15µM* | 10 | 13% | 5% | -25% | ?
CCC(=O)N1CCC1(C)C(=O)Nc1cc(-c2ccccc2)nn1C (stereo unspecified) | -2% | -7 | . | . | . | 9%
Cc1cc(C)n(-c2nc3cc(Cl)ccc3nc2N2CCN(c3cccc(C)c3C)CC2)n1 | -15% | . | . | . | . | -18%
O=C(Cn1c(=O)cnc2ccccc21)Nc1cccc(S(=O)(=O)N2CCOCC2)c1 | 11% | 13 | -5% | . | . | 7%
CSc1ncc(C(=O)Nc2cccc(C)c2C)c(C)n1 | -10% | ? | 11% | 7% | 0% | -26%
NC(=O)c1c(NC(=O)CN2CCCC2)sc2c1CCCC2 | 16µM* | -3 | ? | -10% | ? | 9.2µM*
Cc1cccc(-c2cc3nc(C)c(C)c(NCCCn4ccnc4)n3n2)c1 | 15µM* | . | ? | -6% | 2% | ?
Cn1c2ccccc2c(=O)c2cc(C#Cc3ccccn3)ccc21 | ? | 12 | ? | ? | ? | -18%
